Mtb hypoxia rep: reduces hypoxia-regulated biosensor signal in M. tuberculosis; M. tuberculosis hypoxia-regulated fluorescent reporter, fluorescence; fluorescence inhibition, % (concentration not given with the values); 300,000 compounds, 0.1% hits; AID 1159583; in the data active = fluorescence inhibition mostly above about 23%, no sharp cut-off; inactive = mostly below about 17%
VHR inh abs: DUSP3 (human) phosphatase inhibition. recombinant VHR phosphatase, pNPP absorbance. inhibition, % at 13.3 µM. 290,000 compounds, 0.52% hits. AID 1654; in the data active = inhibition above about 50%
Target sequence (P51452 whole entry, looked up): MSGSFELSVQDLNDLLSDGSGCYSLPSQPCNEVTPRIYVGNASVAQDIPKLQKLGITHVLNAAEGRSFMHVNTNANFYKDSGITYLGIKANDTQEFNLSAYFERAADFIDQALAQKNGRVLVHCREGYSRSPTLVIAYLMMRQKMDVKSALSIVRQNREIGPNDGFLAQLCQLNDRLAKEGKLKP
SARS 3CLpro inh-1: SARS-CoV 3CLpro protease inhibition; P0C6X7; recombinant SARS-CoV 3CLpro, quenched FRET peptide cleavage; inhibition, % at 6 µM; 290,000 compounds, 0.14% hits; AID 1706; in the data active = inhibition above about 12%
CCHF vOTU inh: blocks the CCHF virus ovarian tumor domain protease; CCHFV vOTU protease, Pep-AMC fluorescence; inhibition, % at 11.5 µM; 370,000 compounds, 0.55% hits; in the data active = inhibition above about 30%
SSB-PriA inh: blocks PriA binding to SSB C-terminal tail; AID 1272365; 430,000 compounds, 0.6% hits; inhibition, % at 33 µM; AlphaScreen SSBct-PriA binding, biotinylated peptide; in the data active = inhibition mostly above about 37%, no sharp cut-off; inactive = mostly below about 20%
SARS 3CLpro inh-2: SARS 3CLpro inhibition, confirmation assay. shares compounds with SARS 3CLpro inh-1. AID 1879. QFRET protease activity assay. 380 compounds, 36% hits. inhibition, % at 6 µM; in the data active = inhibition above about 13%
A number is an active result; - = inactive; . = not tested or not shown. Hits are enriched below; roughly 1.3% of the tested compounds scored in any of these assays.

SMILES	Mtb hypoxia rep	VHR inh abs	SARS 3CLpro inh-1	CCHF vOTU inh	SSB-PriA inh	SARS 3CLpro inh-2
CN(C)CCN(C(=O)c1ccc2ccccc2c1)c1nc2ccc(Br)cc2s1	-	-	-	-	-	.
CCCC(=O)Oc1ccc2c(C)cc(=O)oc2c1	-	-	17	-	-	24
CC(C)CN(CCC(=O)O)CC(C)C	-	-	14	-	-	-
Cc1nnc(SC(=O)N2c3ccccc3Sc3ccccc32)s1	-	-	24	-	-	38
CCOc1cn2c(cc1=O)C(=O)N(CCNC(=O)c1ccccc1C)CC2	.	.	.	.	-	.
COc1ccc(C(=O)NC(C)c2nnc(SCC(=O)NC3CCCCC3)n2C)cc1 (stereo not given)	-	-	-	-	-	.
N#Cc1c(NC(=S)NC(=O)c2ccccc2)sc2c1CCC2	.	-	21	-	-	-
COc1cccc(C(=O)N2CCN(c3ccc(Nc4ccccn4)nn3)CC2)c1OC	.	.	.	.	-	.
O=C(NCCSC1CCOCC1)NCc1cccs1	.	.	.	.	-	.
c1cnc2c(SSc3cccc4cccnc34)cccc2c1	.	.	.	.	-	.
Cc1nnc(C2CCCN(C(=O)Cn3cnc4ccccc4c3=O)C2)s1 (stereo not given)	.	.	.	.	-	.
COCCOC(=O)/C(C#N)=C/c1cn(Cc2ccccc2)nc1-c1cccnc1	-	-	16	-	-	-
CCOC(=O)c1ccc(NC(=O)CS(=O)(=O)c2cn(CC(=O)N3CCOCC3)c3ccccc23)cc1	.	.	.	.	-	.
O=C(CSCc1ccccc1)N1CCc2ncncc2C1	.	.	.	.	-	.
Cc1ccc(C(=O)NC(=C(Cl)Cl)S(=O)(=O)c2ccccc2)cc1	-	-	21	-	-	28
O=C(CN1CCSCC1)N1CCc2[nH]c3ccc(Br)cc3c2C1	.	-	22	.	.	75
CC(C)(C)OC(=O)NCCC(=O)Oc1ccc2ccc(=O)oc2c1	.	-	29	.	-	59
COc1cc(C2CC(c3cccs3)=NN2C(=O)CCl)ccc1OC(F)F (stereo not given)	.	-	56	-	-	74
CSc1ccccc1C(=O)NCC1CCN(Cc2ccco2)CC1	.	.	.	.	-	.
O=C(Oc1ccc2ccc(=O)oc2c1)c1cccs1	-	-	20	-	-	35
O=C(/C=C/c1c(F)cccc1Cl)Nc1cccnc1	-	-	20	-	-	16
Nc1cc2nn(-c3ccccc3)nc2cc1Cl	-	-	12	-	-	-
Cc1ccc(C(=O)Nc2nc(-c3ccccn3)cs2)cc1NC(=O)c1ccco1	.	.	.	.	-	.
Cc1ccc2[nH]c3c(c2c1)CN(C(=O)CN1c2ccc(F)cc2CCC1C)CC3 (stereo not given)	-	-	44	-	-	28
Cc1ccc(CN2C3CCCC2CC(NC(=O)c2ccc(F)cc2)C3)cc1 (stereo not given)	-	-	-	-	-	.
SMILES	Mtb hypoxia rep	VHR inh abs	SARS 3CLpro inh-1	CCHF vOTU inh	SSB-PriA inh	SARS 3CLpro inh-2
O=C(c1cncc(Br)c1)N1CCN(S(=O)(=O)c2ccccc2C(F)(F)F)CC1	-	-	17	-	-	-
CCOC(=O)c1c(C)oc2c1c1c(c3ccccc32)OCN(Cc2ccccn2)C1	-	-	13	-	57	-
COc1ccc(C2CC(c3cccs3)=NN2C(=O)CCl)cc1OC (stereo not given)	.	-	74	-	-	81
COC(=O)CC1COc2ccccc2N1C(=O)/C=C/c1ccccc1 (stereo not given)	-	-	46	-	-	-
Cc1ccc(C(=O)NC(C#N)=C(Cl)Cl)cc1	-	-	13	-	-	-
O=C(O)CCN(CCC(=O)O)c1ccccc1	-	-	-	-	-	.
CN(C)C(CNS(=O)(=O)c1ccc(Cl)s1)c1ccsc1 (stereo not given)	.	.	.	.	-	.
CCCCn1c(=CC=C2CC(C)CC(C=CC3=[N+](CCCC)c4cccc5cccc3c45)=C2Cl)c2cccc3cccc1c32 (stereo not given)	.	.	.	.	-	.
O=C(NCC(=O)N1CCN(Cc2ccccc2)CC1)c1ccc(Br)cc1	-	-	12	-	-	-
COc1ccc(S(=O)(=O)NCC(c2ccc3c(c2)CCCN3C)N(C)C)c(OC)c1 (stereo not given)	.	.	.	.	-	.
Cc1ccc(-n2c(Cc3cccn3C)nnc2SCC(=O)Nc2ccc3c(c2)OCO3)cc1	-	-	14	-	39	-
Cc1ccc(C2=NN(C(=O)CCl)C(c3cccs3)C2)o1 (stereo not given)	.	-	14	-	-	59
COc1ccc(S(=O)(=O)CCC(=O)Nc2c3c(nn2C)CCC3)cc1	.	.	.	.	-	.
COc1ccccc1CNC(=O)c1sc(=S)n(-c2ccccc2C)c1N	.	.	.	.	-	.
CCOC(=O)c1c(-c2ccc(C)c(C)c2)csc1NC(=O)CCSc1nc2sc3c(c2c(=O)n1-c1ccccc1)CCC3	.	.	.	.	-	.
Cn1cnc2cc(OC(=O)c3ccccc3)ccc21	-	-	15	-	-	-
CC(C)CC(=O)NC(c1ccccc1Cl)c1c(O)ccc2ccccc12 (stereo not given)	-	-	13	-	-	-
O=C1OC2(CCN(C(=O)C3(c4ccccc4)CCOCC3)CC2)c2ccccc21	.	.	.	.	-	.
CC(C)(C)c1ccc(-c2cn(C[C@H](Cc3ccccc3)n3c(=O)c4ccccc4n3Cc3ccccc3)nn2)cc1	.	.	.	-	.	.
Nc1nc(-c2ccccn2)ns1	.	.	.	.	-	.
Cc1cc(C)n(C(=O)c2ccc(C)c(Br)c2)n1	-	-	14	-	-	13
CNC(=O)CS(=O)(=O)C1CCN(C(=O)c2cnn(-c3ccccc3)c2C)CC1	.	.	.	.	-	.
CCc1ccc(NC(=O)C2CCCN(S(=O)(=O)c3ccc4[nH]c(=O)ccc4c3)C2)cc1 (stereo not given)	.	-	13	-	-	-
CC[C@@]12C(=O)N(c3cccc(F)c3)C(=O)N1[C@H](c1ccc(F)cc1)[C@@H]1C(=O)N(C3CCCCC3)C(=O)[C@@H]12	.	-	16	.	-	-
COC(=O)N1CCc2c(sc(NC(=O)C(C)C)c2-c2nc3ccccc3s2)C1	.	.	.	.	-	.
SMILES	Mtb hypoxia rep	VHR inh abs	SARS 3CLpro inh-1	CCHF vOTU inh	SSB-PriA inh	SARS 3CLpro inh-2
COC(=O)c1ccc(NC(=O)c2ccc(NC(=O)c3ccco3)cc2)cc1	-	-	13	-	-	-
O=S(=O)(Nc1ccc(Cl)c(Cl)c1)c1cccc2cccnc12	.	.	.	.	-	.
Oc1ccc(Cl)cc1Cc1cc(Cl)ccc1O	-	-	13	-	-	-
CC(C)C12CN(C(=O)c3ccccc3[N+](=O)[O-])CC(C(C)C)(CN(C(=O)c3ccccc3[N+](=O)[O-])C1)C2=O	-	-	29	-	-	35
COc1ccc(Nc2oc(COc3ccc(C)cc3)nc2C#N)cc1	-	-	13	-	-	-
CC(=NNc1nc2ccccc2[nH]1)c1ccc(C)o1	-	.	.	.	-	.
O=C(Nc1ccc(-c2ccc3nnc(-c4ccncc4)n3n2)cc1)c1cccc([N+](=O)[O-])c1	.	.	.	.	-	.
CCc1nc(SCC(=O)c2ccc3c(c2)OCO3)c2c3c(sc2n1)CCC3	.	.	.	.	-	.
Cc1cc(N)c2cc(F)ccc2n1	.	.	.	.	-	.
Cc1ccc(C(=O)Oc2ccc3c(c2)ncn3C)cc1	-	-	22	-	-	31
Cn1cnc2cc(NC(=O)c3ccc(Cl)cc3)ccc21	-	-	33	-	-	31
O=C(Nc1nnc(-c2ccccc2)s1)c1cc(S(=O)(=O)N2CCOCC2)c(Cl)cc1Cl	-	-	-	-	-	.

High-throughput results deposited in PubChem BioAssay by several laboratories.
